Shown are actives, neighbours in structure and some others; about 9.3% of the full set was active somewhere.
NPC1 promoter act = activates the NPC1 promoter; Potency, µM (titrated, usually from 9.22 µM), for inactives: top-dose activation, most hits filed as activators; Huh7 NPC1 promoter luciferase reporter, 24 h; actives 2.4% (n = 320,000); further: % of control where 0% means no effect; nearly all actives have a fitted effect of over 60% in size
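Quantitative HTS used a cell-based reporter: Huh7 cells stably bearing the NPC1 promoter upstream of luciferase were treated with compounds for 24 h, and promoter activation was read as luminescence.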
ELG1 repair inh = blocks ELG1-dependent DNA repair in HEK293T cells; HEK293T ELG1-luciferase reporter, luminescence, 16 h; DNA damage induced by 5-fluorouridine; Potency, µM (doses to about 46.1 µM), inactives show at the highest dose activity change, negative = inhibition, actives largely listed as inhibitors; actives 2.3% (n = 330,000); further: on the % scale 0 is the no-effect control and ±100 the full control effect; nearly all actives have a fitted effect of over 55% in size
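Quantitative HTS, concentration-response format. 2,000 cells/well co-treated with 5-fluorouridine and compound, 16 hr in 5% CO2 at 37 °C; ONE-Glo luminescence read after 30 min.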
FLuc counter = firefly luciferase modulation, counter-screen for miR-21 project; P08659; purified FLuc, Km substrates, luminescence inhibition; Potency, µM (highest dose often 57.5 µM), for the others: at the top dose activity change, negative = inhibition, hits mostly inhibitors; actives 6.9% (n = 360,000); AID 588342;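 further: plate controls were vehicle for no effect and reference inhibitor for full effect; nearly all actives have a fitted effect of over 55% in size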
Target sequence (P08659 whole entry, looked up): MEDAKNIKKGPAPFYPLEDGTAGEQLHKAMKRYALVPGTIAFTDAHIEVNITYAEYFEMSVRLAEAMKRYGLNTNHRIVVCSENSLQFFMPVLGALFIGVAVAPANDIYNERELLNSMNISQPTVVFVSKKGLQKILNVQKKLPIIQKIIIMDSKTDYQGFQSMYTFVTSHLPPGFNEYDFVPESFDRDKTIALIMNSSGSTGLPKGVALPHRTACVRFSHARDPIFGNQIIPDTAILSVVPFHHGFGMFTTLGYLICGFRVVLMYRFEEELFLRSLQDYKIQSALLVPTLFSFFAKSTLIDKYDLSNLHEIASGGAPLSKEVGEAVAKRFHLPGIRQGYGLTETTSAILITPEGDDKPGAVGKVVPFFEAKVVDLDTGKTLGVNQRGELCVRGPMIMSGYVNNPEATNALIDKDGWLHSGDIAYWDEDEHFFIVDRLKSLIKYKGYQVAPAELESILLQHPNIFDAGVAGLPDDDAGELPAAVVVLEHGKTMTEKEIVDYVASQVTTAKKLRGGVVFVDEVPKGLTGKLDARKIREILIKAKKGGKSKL
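Purified P. pyralis luciferase, 10 nM final, with Km-level 10 uM D-luciferin and 10 uM ATP in 50 mM Tris acetate pH 7.5, 10 mM Mg acetate, 0.01% Tween-20, 0.05% BSA; 6-point qHTS titration about 60 µM downward; luminescence read.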
ELG1 genotoxic = inducers of genotoxicity in HEK293T ELG1-luciferase cells; HEK293T ELG1-luciferase reporter, luminescence, 16 h; Potency, µM (titrated, usually from 46 µM), without a hit: at the top dose activity change, positive = activation, hits mostly activators; actives 1.3% (n = 330,000); further: % of control where 0% means no effect; nearly all actives have a fitted effect of over 60% in size
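After overnight (16 hr) compound treatment at 37 °C, ELG1-luciferase HEK293T cells were lysed with ONE-Glo; luminescence quantified 30 min later at room temperature.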
Rab9 prom act = activators of Rab9 promoter | AID 485297 | Huh7 Rab9 promoter-luciferase reporter, luminescence, 24 h | actives 2.8% (n = 320,000) | Potency, µM (series often up to 9.22 µM), for the others: at the highest dose activation, negative = inhibition, most hits filed as activators; further: % of control where 0% means no effect; nearly all actives have a fitted effect of over 60% in size
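Luminescence read-out: Huh7 cells stably expressing Rab9-luciferase, treated 24 h with compound at 37 °C, then lysed with luciferase reagent for 10 min at ambient before reading.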
SMN2 splice up = enhancers of SMN2 splice variant expression; HEK293 SMN2-luciferase splicing reporter, luminescence, 30-36 h; Potency, µM (top dose mostly 46.1 µM), for the others: top-dose activity change, positive = activation, most hits filed as activators; actives 2.8% (n = 210,000); AID 1458; further: % of control where 0% means no effect; nearly all actives have a fitted effect of over 55% in size
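qHTS luciferase splicing reporter: luminescence rises when SMN2 exon 7 is included in transfected HEK293 cells. Compound exposure lasted 30-36 h at 37C, with 4.5 mM final sodium butyrate as control, followed by a ONE-Glo read.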
* marks the source's active call; other numbers are inactive results; ? = inconclusive; / = no result given; [ ] = another dose, or the depositor's remark. The call rests on the fitted dose curve; in most records, active means well fitted curve in the direction sought with a large enough effect; inconclusive means small, poorly fitted or top-dose-only effect, or another doubt; inactive means no such curve, though single readings can be large; an effect the other way counts as inactive or inconclusive. Potency means the concentration at half of the fitted maximal effect.

SMILES | NPC1 promoter act | ELG1 repair inh | FLuc counter | ELG1 genotoxic | Rab9 prom act | SMN2 splice up
Nc1nonc1-n1nnc(C(=O)N/N=C/c2ccc3c(c2)OCO3)c1-c1ccccc1 | -2% | 2% | ? | -7% | 0% | /
O=C(Cn1nnc(-c2ccc(N3CCOCC3)cc2)n1)N1CCOCC1 | ? | ? | 11µM* | 14% | 27% | /
O=C(c1cn(Cc2ccccc2)nc1-c1cccnc1)N1CCc2ccccc2C1 | 0% | 0% | -2% | 2% | -2% | /
Cc1nc(NCc2ccccc2)c2nc(-c3ccccc3)n(CC3CCN(C)CC3)c2n1 | / | / | / | / | / | 4%
Nc1sccc1C(=O)c1ccc(Cl)cc1 | 28% | ? | ? | 11µM* | ? | 28%
Cc1ccsc1/C=C1/C(=O)NN(c2ccccc2)C1=O | ? | 2% | 9.5µM* | -7% | -4% | -4%
COc1cc(NC(=O)COC(=O)CCOc2ccc(C)cc2)cc(OC)c1 | 0% | 0% | -18% | 2% | 3% | /
Cc1ccc(N(CC(=O)Nc2ccc3c(c2)OCCO3)S(C)(=O)=O)cc1 | ? | ? | 19µM* | 13% | ? | /
Cc1sc2ncnc(Nc3ccc(O)cc3)c2c1C | 0% | 0% | -11% | 7% | 2% | /
Clc1ccccc1/C=N/Nc1cc(N2CCOCC2)ncn1 | ? | ? | ? | 14% | ? | /
CCCC1(C(=O)OCC)NC(c2ccc(OC)cc2OC)C2C(=O)N(c3ccccc3)C(=O)C21 (stereo unspecified) | -3% | 12µM* | 1% | -4% | 0% | 3%
COc1ccccc1CNc1nc(-c2ccco2)nn1S(=O)(=O)c1ccc(Cl)cc1 | / | / | -1% | / | / | /
COc1ccccc1NC(=O)COC(=O)c1cc2c(s1)CCC2 | -3% | 4% | 8.5µM* | 0% | 3% | /
CN(C)S(=O)(=O)c1cccc(C(=O)Nc2cc3c(cc2C(=O)O)OCCCO3)c1 | 16% | -2% | 6µM* | 8% | 7% | /
O=C(Nc1nccs1)c1ccc2ccccc2c1 | 3.2µM* | ? | 3µM* | 14% | 3.2µM* | /
Cc1ccc(C)n1-c1ccc(-n2cnnn2)cc1 | -5% | 21% | -1% | 7% | 3% | -3%
CCC(=O)c1ccc(O)cc1 | -2% | -5% | 5% | 2% | -2% | -17%
COc1ccc(N2CCN(C(=O)c3ccc(NC(=O)C4=CSCCO4)cc3)CC2)cc1 | 0% | 14% | 3% | 0%[9.26 µM] | -5% | /
NS(=O)(=O)c1ccc(CCNC(=O)c2ccc3nc(CCc4ccccc4)oc3c2)cc1 | / | / | 3% | / | / | /
COc1ccc(-n2cnc(N)c2C(=O)c2cccc([N+](=O)[O-])c2)cc1 | -8% | 16µM* | 2% | -13% | -5% | 4%
Cc1cc(C)nc(N/N=C/c2ccccc2OCc2ccccc2)n1 | -1% | ? | ? | -2% | 1% | -2%
COc1ccc2ccc(Oc3ncccn3)cc2c1 | 9% | ? | -24% | 15% | ? | 18%
S=c1[nH]nc(-c2ccncc2)n1/N=C/C(Cl)=C\c1ccccc1 | 3.5µM* | ? | -8% | -5% | 3.2µM* | 11µM*
Cc1ccc(CCNC(=O)C(CC(C)C)NS(=O)(=O)c2ccc3c(c2)oc(=O)n3C)cc1 (stereo unspecified) | / | / | 1% | / | / | ?
Cc1ccc(C)c(N(CC(=O)Nc2ccccc2C(=O)NCc2ccco2)S(=O)(=O)c2ccccc2)c1 | -1% | 23µM* | 3% | -8% | 1% | -15%
SMILES | NPC1 promoter act | ELG1 repair inh | FLuc counter | ELG1 genotoxic | Rab9 prom act | SMN2 splice up
O=C(O)c1cccc(S(=O)(=O)Nc2ccc(OCc3ccccc3)cc2)c1 | 1% | 3% | -8% | -4% | -3% | /
CC1CCCC(C)N1/N=C/c1ccc(O)c(O)c1 (stereo unspecified) | -3% | 12% | -17% | 7% | 5% | /
COc1ccc(CCNC(=O)C(=O)NCC2CCCN2S(=O)(=O)c2cc(C)ccc2C)cc1 (stereo unspecified) | -2% | ? | -1% | -11% | -1% | /
CC(=O)N1CCCc2cc(S(=O)(=O)NCc3ccc(N(C)C)cc3)ccc21 | / | / | 3% | / | / | /
O=S1(=O)C=C(SCc2cccc(Cl)c2)Nc2ccccc21 | 0% | -5% | 3% | -7% | -12% | -25%
O=C(NCc1ccc2c(c1)OCO2)c1cccc([N+](=O)[O-])c1 | 1% | 5% | 1% | 0% | -2% | -17%
CCCCNC(=O)/C(C#N)=C/c1ccc2c(c1)OCCO2 | -1% | ? | 9.5µM* | ? | 1% | 14%
O=C(N/C=C\c1ccccc1)NCc1ccc(Cl)cc1 | 2% | -2% | 2% | -3% | -4% | 0%
Nc1cc2ccncc2c2ccccc12 | 21% | 1.8µM* | -10% | -15% | 0% | /
COc1ccc(/C=N/NC(=O)c2ccc(O)cc2O)cc1CSc1ccccn1 | 1% | ? | 27µM* | 4% | 3% | 7%
O=C(Nc1ccccn1)c1ccc(S(=O)(=O)N2CCCCCC2)cc1 | ? | ? | 17µM* | 9.2µM* | ? | /
C/C(NC(=O)c1ccccc1F)=C1\C(=O)C[C@@H]2[C@H]1C2(C)C | ? | ? | 15µM* | ? | ? | /
COc1cc(C(=O)Nc2ccc3c(c2)ncn3C(C)(C)C)cc(OC)c1OC | 3% | ? | ? | 16% | 17% | /
COc1ccc(/C=C(\C#N)c2nc3ccccc3n2C)c(OC)c1 | / | / | 24µM* | / | / | 24%
CCc1nn(CCCC(=O)NCc2ccccc2C)c(=O)c2cc3occc3n12 | -3% | 1% | -1% | 2% | -3% | /
COc1ccccc1Nc1ncccc1C(=O)O | -5% | 7% | -19% | 0% | 5% | -8%
CCOc1ccc(-c2cc(CCCC(=O)NCCCOC)no2)cc1 | -2% | ? | 12µM* | 0% | 8% | 17%
O=C(Nc1cccnc1)c1ccc(Cl)c(S(=O)(=O)N2CCCCCC2)c1 | 6% | 21µM* | ? | -11% | -2% | -54%
Cc1ccc(C(=O)/C=C\C(=O)c2ccc(C)cc2)cc1 | -8% | ? | ? | ? | 0% | 24%
CCOc1ccc2c(c1)C(c1ccccc1)=NNC(c1ccccc1)=N2 | 2% | 13µM* | -4% | -3% | -3% | -3%
